In PubChem BioAssay (Tox21):
Inconclusive results are not listed. A call without a number means that no potency is given here. Active and inactive are the calls of the source. Calls come from the whole dose curve.

molecular target: 5-hydroxytryptamine receptor 2A (Homo sapiens) (UniProt P28223); test: 5-hydroxytryptamine receptor 2A (HTR2A) small molecule agonists, cell-based qHTS assay (AID 1963587); settings: HTR2A-CHO cells, calcium flux fluorescence, agonist mode; series mostly up to 76.8 µM; note: nearly all actives have a fitted effect of over 30% in size
Sequence (P28223 whole entry, looked up): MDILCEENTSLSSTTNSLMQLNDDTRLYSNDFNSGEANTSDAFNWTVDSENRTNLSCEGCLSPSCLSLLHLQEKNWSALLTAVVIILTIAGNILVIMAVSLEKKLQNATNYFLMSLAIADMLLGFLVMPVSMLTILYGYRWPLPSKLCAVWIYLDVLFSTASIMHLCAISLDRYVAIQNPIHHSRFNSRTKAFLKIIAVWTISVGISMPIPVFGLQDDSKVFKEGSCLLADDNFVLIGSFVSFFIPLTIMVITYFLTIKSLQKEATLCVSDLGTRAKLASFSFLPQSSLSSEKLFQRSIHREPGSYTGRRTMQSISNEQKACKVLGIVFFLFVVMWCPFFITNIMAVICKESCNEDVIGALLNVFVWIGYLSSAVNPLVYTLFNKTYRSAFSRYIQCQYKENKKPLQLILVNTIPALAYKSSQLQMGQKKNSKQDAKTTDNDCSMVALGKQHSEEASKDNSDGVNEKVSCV
From the text: National Center for Advancing Translational Sciences [NCATS]
Division of Preclinical Innovation [DPI]
U.S. Environmental Protection Agency [EPA]
National Institutes of Environmental Health Sciences [NIEHS]
National Toxicology Program [NTP]
U.S. Food and Drug Administration [FDA]
The HTR2A receptor is a subtype of the 5-HT2 receptor that belongs to the serotonin receptor family and is a G protein-coupled receptor (GPCR). The HTR2A-CHO cell line stably expressing human 5-hydroxytryptamine receptor 2A (HTR2A) can be used for screening agonists of interactions between 5-HT2 and its ligands. The HTR2A-CHO calcium flux assay is a homogeneous fluorescence-based assay for detecting the intracellular calcium level using FDSS kinetic plate reader system.
HTR2A-CHO cells were dispensed at 2000 cells/3uL/well in 1536-well black-clear bottom plates using a Multidrop Dispenser. After the assay plates were incubated at a 37 C/5% CO2 incubator for 18 h, 3 uL of Dye Loading Buffer was transferred to the assay plate by a Flying Reagent Dispenser. The assay plates were incubated at 37 C for 1h. For agonist mode, 23 nL of compounds dissolved in DMSO, positive controls or DMSO only was transferred to the assay plate by a pin tool. The fluorescence intensity in the plates was measured using FDSS 7000EX kinetic plate reader for 2 min at 1 sec intervals.

Q: With `COC(OC)OC` as the compound, how does the Potency read?
A: inactive

Q: Which Potency does the source give for `O=[N+]([O-])c1ccccc1Nc1ccccc1` here?
A: inactive

Q: With `S=C(NC1CCCCC1)NC1CCCCC1` as the compound, how does the Potency read?
A: inactive

Q: Which Potency does the source give for `CCCCCCCCCCC` here?
A: inactive

Q: `CC1=CC(=O)c2ccccc2C1=O` was tested. Which Potency did it give?
A: inactive

Q: How did the Potency turn out when `CCN(CC)CCNC(=O)c1ccc(NC(C)=O)cc1` was run?
A: inactive

Q: How did the Potency turn out when `COc1ccc(C)cc1` was run?
A: inactive

Q: `O=C(c1ccccc1)C1(O)CCCCC1` was tested. Which Potency did it give?
A: inactive

Q: With `CC(C)C(=O)O` as the compound, how does the Potency read?
A: inactive

Q: Which Potency does the source give for `Cn1ccnc1` here?
A: inactive

Q: How did the Potency turn out when `C[N+](C)(C)CC[N+]1(C)Cc2c(Cl)c(Cl)c(Cl)c(Cl)c2C1` was run?
A: inactive

Q: Which Potency does the source give for `CC(C)=C1CC[C@@H](C)CC1=O` here?
A: inactive

Q: `CC(C)OC(=O)CCCCC(=O)OC(C)C` was tested. Which Potency did it give?
A: inactive

Q: Which Potency does the source give for `CCCC(C)CO` (stereo not given) here?
A: inactive

Q: How did the Potency turn out when `CC(=O)CC(N)=O` was run?
A: inactive

Q: For `CCCCCCCO`, which Potency is on record?
A: inactive

Q: Which Potency does the source give for `O=C(O)c1ccccc1[N+](=O)[O-]` here?
A: inactive

Q: For `O=C(O)/C=C/c1ccccc1`, which Potency is on record?
A: inactive

Q: Which Potency does the source give for `Nc1c(S(=O)(=O)O)cc(Br)c2c1C(=O)c1ccccc1C2=O` here?
A: inactive

Q: `CCCCCCCCc1ccc(Nc2ccc(CCCCCCCC)cc2)cc1` was tested. Which Potency did it give?
A: inactive

Q: With `CCN1CCc2nc(N)oc2CC1` as the compound, how does the Potency read?
A: inactive

Q: For `N#CCN(CC#N)CCN(CC#N)CC#N`, which Potency is on record?
A: inactive

Q: How did the Potency turn out when `O=C(O)CCS` was run?
A: inactive

Q: With `CC12CCC(C1)C(C)(C)C2O` (stereo not given) as the compound, how does the Potency read?
A: inactive

Q: How did the Potency turn out when `CN(C)c1ccc(C(=N)c2ccc(N(C)C)cc2)cc1` was run?
A: inactive

Q: `C[N+](C)(CCOc1ccccc1)Cc1cccs1` was tested. Which Potency did it give?
A: inactive

Q: Which Potency does the source give for `COc1ccccc1NC(=O)CC(C)=O` here?
A: inactive

Q: With `CC(=O)OCCCc1ccccc1` as the compound, how does the Potency read?
A: inactive

Q: For `CCOC(=O)NCCC[Si](OCC)(OCC)OCC`, which Potency is on record?
A: inactive

Q: With `CN(CC1(C)CCCO1)S(=O)(=O)c1ccc(Cl)c(S(N)(=O)=O)c1` (stereo not given) as the compound, how does the Potency read?
A: inactive

Q: How did the Potency turn out when `CN1CCCC1=O` was run?
A: inactive

Q: `C[C@H]1C[C@H](O)c2ccsc2S1(=O)=O` was tested. Which Potency did it give?
A: inactive

Q: How did the Potency turn out when `CC/C=C\C#N` was run?
A: inactive

Q: `CC(C)CC=O` was tested. Which Potency did it give?
A: inactive

Q: Which Potency does the source give for `COc1ccccc1/C=C/C=O` here?
A: inactive

Q: With `C/C(Cl)=C/CCl` as the compound, how does the Potency read?
A: inactive

Q: Which Potency does the source give for `Nc1nccs1` here?
A: inactive

Q: How did the Potency turn out when `CC(C)(O)C(=O)c1ccc(OCCO)cc1` was run?
A: inactive

Q: Which Potency does the source give for `CC(C)CC(=O)OCc1ccccc1` here?
A: inactive

Q: How did the Potency turn out when `COS(=O)(=O)O` was run?
A: inactive
